RAM network inh = blocks the yeast RAM network; S. cerevisiae dse1pr::URA3 reporter, 5-FOA growth OD615, 2 d; analog-sensitive cbk1-as2 kinase mutant strain; inhibition, % at 50 µM; actives 1.8% (n = 190,000); AID 868;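 active = inhibition above a set limit, 3 SD over mean compound inhibition, cut at about 8.4% in these data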;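 also: 0% = DMSO-only wells with no growth and 100% = 10 µM 1-NA-PP1 full growth; inhibition rescues growth on 5-FOA so higher OD means more RAM inhibition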
Rev-erbA mod = Rev-erb alpha (human) modulation; Rev-erbα–FITC-DNA binding, fluorescence polarization, 90 min; activity, % at 10 µM; actives 0.79% (n = 370,000);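 active = activity above about 14%, limit read from the data; passing the limit was not always enough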;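 also: 0% = DMSO wells with 35 nM protein and 100% = DMSO wells with 750 nM protein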
Target sequence (P20393 whole entry, looked up): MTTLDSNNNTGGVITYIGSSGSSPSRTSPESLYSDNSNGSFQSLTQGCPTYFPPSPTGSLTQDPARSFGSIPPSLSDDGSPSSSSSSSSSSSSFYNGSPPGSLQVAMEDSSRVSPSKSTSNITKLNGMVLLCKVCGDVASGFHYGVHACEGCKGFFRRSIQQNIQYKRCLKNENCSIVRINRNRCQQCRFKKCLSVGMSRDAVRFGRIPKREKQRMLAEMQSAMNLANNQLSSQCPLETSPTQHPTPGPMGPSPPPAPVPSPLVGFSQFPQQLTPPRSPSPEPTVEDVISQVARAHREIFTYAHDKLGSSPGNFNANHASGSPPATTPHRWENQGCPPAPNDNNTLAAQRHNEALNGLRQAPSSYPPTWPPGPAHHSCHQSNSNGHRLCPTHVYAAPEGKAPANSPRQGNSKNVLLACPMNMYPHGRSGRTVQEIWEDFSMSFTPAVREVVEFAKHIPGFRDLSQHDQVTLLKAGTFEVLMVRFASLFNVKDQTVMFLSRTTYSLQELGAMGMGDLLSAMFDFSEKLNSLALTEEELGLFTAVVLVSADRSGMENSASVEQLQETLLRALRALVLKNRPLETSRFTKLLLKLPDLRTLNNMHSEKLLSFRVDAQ
SKN-1 inh = blocks SKN-1 activity in C. elegans. actives 0.49% (n = 360,000). C. elegans VP596 Pgst-4::GFP/RFP ratio, acrylamide-induced, 24 h. AID 624304. inhibition, % at 21.8 µM;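 active = interference check ratio from 0.5 to 1.5 plus GFP to RFP signal ratio inhibition reaching or exceeding a fixed threshold, cut at about 30% in these data, passing the limit was not always enough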
EP2 mod = modulators of human EP2 prostaglandin E2 receptor | P43116 | EP2-expressing cells, cAMP HTRF FRET, PGE2 co-stimulation | induction, % at 25 µM | actives 0.83% (n = 260,000) | AID 940;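 active = compounds whose cAMP rise, as percent of the full-agonist control response, exceeds 60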;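 also: rat C6 glioma line stably carrying human EP2 under a CMV promoter; the protocol text gives 20 µM as final concentration; 100% = response of wells given 1 µM PGE2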
EP2 antag = inhibitors of human EP2 prostaglandin E2 receptor | AID 1422 | C6 glioma cells expressing human EP2, cAMP TR-FRET; cells stimulated with saturating PGE2 | inhibition, % at 25 µM | P43116 | actives 0.52% (n = 260,000);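 active = percent inhibition above 40 after rounding to a whole number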;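 also: rat C6 glioma host cells with rolipram phosphodiesterase inhibitor present; the protocol text gives 20 µM as final concentration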
PG9 binder = small molecules binding HIV-1 gp120 antibody PG9 | AID 624416 | inhibition, % at 6.7 µM | actives 0.43% (n = 360,000) | TR-FRET gp120-PG9 antibody binding; in the data active = inhibition above about 8.5%
An asterisk follows results filed as active; / = no result shown; ! = a repeat was not active. Hits are enriched below; roughly 2.9% of the tested compounds scored in any of these assays.

SMILES | RAM network inh | Rev-erbA mod | SKN-1 inh | EP2 mod | EP2 antag | PG9 binder
O=C(NCc1ccco1)c1ccc(-c2ccccc2Cl)o1 | 1.4 | -8.6 | 11.9 | -59.8 | 59.9*! | -1.1
CCN1CCN(C(c2ccccc2F)c2nnnn2Cc2cccs2)CC1 (configuration not stated) | / | / | / | -6.0 | 7.9 | /
C#CCSc1nnc(-c2cccc3ccccc23)o1 | / | 7.8 | 82.2* | / | 7.6 | 1.9
O=C(Nc1ccc(-c2noc(-c3cccs3)n2)cc1)c1cccnc1 | 2.9 | 0.0 | 17.2 | -7.2 | 69.1* | -2.6
COc1ccc(CN2C(=O)CS/C2=N/N=C/c2ccccc2)cc1 | / | -2.8 | 52.6* | -27.1 | 12.4 | -0.1
CC(C)C(N)Cn1cnc2c(-c3ccc(Cl)cc3)nsc2c1=O (configuration not stated) | / | / | / | -56.8 | / | /
COc1ccc2nc(NC(=O)CSc3nnnn3-c3ccc(C)cc3C)sc2c1 | / | / | / | -93.6 | 7.4 | /
CC(C)n1c(=O)n(CC(=O)NCc2ccccc2)c2cccnc21 | / | / | / | -5.9 | / | /
CC1=N[C@@](C)(COC(=O)[C@]2(C)N[C@](C)(CO)CO2)COC1=O | / | / | / | 31.7 | 47.7* | /
CCc1nc(NCC(C)C)c(C#N)c2c1COC(C)(C)C2 | 3.4 | 1.4 | -5.8 | 23.8 | 13.6 | 0.2
O=C1CN(C(=O)c2ccc(Br)o2)C(c2ccccc2)c2cc(Br)ccc2N1 (configuration not stated) | 3.4 | -3.3 | 58.9* | 9.9 | / | -1.5
CCOc1ccc(N2CC(C(=O)OCC(=O)Nc3cccc(C)c3C)CC2=O)cc1 (configuration not stated) | / | / | / | -45.3 | 4.2 | /
Cc1cc(C(C)(C)C)ccc1OCCCCN1CCCC1 | 0.7 | 0.6 | 6.4 | -43.6 | 2.5 | 0.6
COC(=O)/C(=C(/F)Sc1cc(C)c(O)c(C)c1)C(F)(F)F | 3.3 | / | 19.9 | -20.4 | 99.0* | /
COc1ccc(-n2c(SCC(=O)c3ccccc3)nc3sc(C)c(C)c3c2=O)cc1 | / | / | / | 2.1 | 4.3 | /
O=C(Nc1cccnc1)c1c(O)c2cccc3c2n(c1=O)CC3 | -0.9 | -6.5 | 38.1* | 3.0 | 27.4 | 1.0
Cc1nn(C(=O)c2ccco2)c(C)c1Sc1ccc(Br)cc1 | 8.8* | -1.3 | 7.9 | -33.0 | / | -1.4
CC(=O)c1ccc(NC(=O)C2C3C=CC(C3=C(c3ccccc3)c3ccccc3)C2C(=O)O)cc1 (configuration not stated) | 10.3* | -1.8 | 2.9 | 7.9 | -0.7 | -1.4
COc1ccccc1NC(=O)Cn1nnc(-c2ccccc2N)n1 | / | / | / | -71.6 | 7.8 | /
Clc1ccc(Cc2nc(-c3cccnc3)no2)cc1 | 0.4 | -3.2 | 40.6* | 8.6 | 6.2 | 0.1
CC1(C)N=C(N)N=C(N)N1c1cccc(CSc2ccccc2)c1 | / | / | / | 19.6 | 51.6* | /
O=C(Nc1ccccc1O)c1ccc(Br)o1 | / | / | / | -57.2 | 6.8 | /
COc1ccc2c(c1)CN([C@H](C)[C@@H]1CC[C@@H]3[C@H]4CC[C@H]5C[C@@H](O)CC[C@]5(C)[C@@H]4CC[C@]31C)CO2 | / | / | / | -25.1 | 60.7* | /
Brc1ccc(-c2cn3ccccc3n2)s1 | 0.8 | -1.1 | 83.8* | -15.5 | 18.6 | -0.7
O=S(=O)(c1cc(Cl)ccc1Cl)N1CCOCC1 | / | / | / | -1.0 | 13.1 | /
COCCN(C(=O)C(C)C)c1nnc(-c2ccc(F)cc2)s1 | / | / | / | -9.9 | 19.2 | /
COC(=O)C(Nc1ccccc1Cl)(c1cc(C)c(O)c(C)c1)C(F)(F)F (configuration not stated) | 3.5 | / | -11.1 | -11.4 | 12.7 | 1.8
CCOc1cc(/C=C2/C(=O)ON=C2C)ccc1OCc1ccccc1 | 10.4* | -1.5 | / | -67.2 | 24.3 | -3.4
COc1ccc(CN(Cc2cc3ccc(OC)cc3[nH]c2=O)C(=O)Nc2ccccc2OC)cc1 | / | / | / | -11.1 | 8.5 | /
CC(=O)c1ccc(NC(=O)C2(c3ccccc3)CC2(Cl)Cl)cc1 (configuration not stated) | / | -3.9 | 5.1 | -22.4 | 1.9 | 0.9

Screening data: PubChem, several laboratories
